The source of these data is the supplement of paper PMC13380429.

Each structure is given as a SMILES string.

The test system of this experiment is Vero E6 infected with SARS-CoV-2. In words: morphology score (similarity to uninfected cells); higher = more like uninfected cells. To be noted: 24 h.
Molecule `CCc1c(C(=O)NCCc2ccc(N3CCCCC3)cc2)[nH]c2ccc(Cl)cc12` (10 µM) returned a morphology score of -0.0889.

For the molecule `C=CC(=O)N1CCN(C(=O)CNc2cc(I)c(Cl)cc2O)CC1` [K-Ras(G12C)-inhibitor-12] (10 µM), the morphology score is -0.138. Under `CN1[C@@H]2C[C@@H](OC(=O)[C@H](CO)c3ccccc3)C[C@H]1[C@@H]1O[C@@H]12` (10 µM) stands 0.141; under `C=C(c1ccc(C(=O)O)cc1)c1cc2c(cc1C)C(C)(C)CCC2(C)C` [bexarotene] (10 µM), 0.18; under `N#Cc1ccc(Cn2cncc2CN2CCN(c3cccc(Cl)c3)C(=O)C2)cc1` (10 µM), 0.276. Under `C/C(=N\NC(=O)C(NC(=O)c1ccccc1)c1n[nH]c(=O)c2ccccc12)c1cccc(Br)c1` (stereo not drawn) (10 µM) stands 0.029; under `FC(F)(F)c1ccccc1-c1cc(C(F)(F)F)c2[nH]c(C3=NOC4(CCCCC4)C3)nc2c1` (10 µM), -0.000445. `O=c1[nH]ccc2cc(OC3CCNCC3)ccc12` (10 µM) displayed a morphology score of 0.27.

`CC(C)Nc1cc(-c2c[nH]c(C(=O)N[C@H](CO)c3cccc(Cl)c3)c2)c(Cl)cn1` (0.833333 µM) had a morphology score of -0.017.

`C=CC1=C(C)C2=CC3=NC(=C(CC(=O)O)C4=NC(=C(C)C4=C(O)O)C=c4[nH]c(c(C)c4CC)=CC1=N2)C(CCC(=O)O)C3C` (stereo not drawn) [chlorophyllin] (10 µM) yielded a morphology score of 0.148. Under `Cc1cnc(C(=O)N[C@H]2CCCCC/C=C\[C@@H]3C[C@@]3(C(=O)NS(=O)(=O)C3CC3)NC(=O)[C@@H]3C[C@@H](Oc4nc5ccccc5c5ccccc45)CN3C2=O)cn1` [paritaprevir] (10 µM) stands 0.303; under `C[C@]12CC[C@@H]3c4ccc(O)cc4CC[C@H]3[C@@H]1C[C@@H](O)[C@@H]2O` [estriol] (10 µM), -0.0117. Under `COc1nc(N)nc2c1ncn2[C@@H]1O[C@H](CO)[C@@H](O)[C@@H]1O` [nelarabine] (10 µM) stands -0.0124.

In turn, `CC1=CC[C@@H](C(C)(C)O)C[C@@H]1O` [sobrepin] (10 µM) registered a morphology score of -0.0987. Under `CN(C)CCc1c[nH]c2ccc(Cn3cncn3)cc12` [rizatriptan] (10 µM) stands -0.00598. Under `C1CCC(/N=C(\NC23CC4CC(CC(C4)C2)C3)N2CCOCC2)CC1` (10 µM) stands -0.0395. The molecule `CCCNC(=O)Nc1ccc(Oc2ncnc3cc(OC)c(OC)cc23)cc1Cl` (10 µM) yielded a morphology score of -0.0266. In the case of `CCS(=O)(=O)c1cccc(-c2cc(C(=O)NC3CCN(C)CC3)c(C)c3[nH]c4ncc(C)cc4c23)c1` (0.833333 µM), the morphology score turned out to be 0.14.

The molecule `N#CCC(=O)NN` [cyacetacide] (10 µM) had a morphology score of 0.167. Under `NS(=O)(=O)c1cc2c(cc1C(F)(F)F)NC(Cc1ccccc1)NS2(=O)=O` (stereo not drawn) [bendroflumethiazide] (10 µM) stands 0.136.

For `CCN1/C(=C/C(C)=O)Sc2ccc(OC)cc21` (10 µM), the morphology score was -0.0524.

For the molecule `O=S(=O)(N[C@H](CO)C(C(F)(F)F)C(F)(F)F)c1ccc(Cl)s1` [begacestat] (10 µM), the morphology score was determined as 0.00774. Regarding `CC1(CN2CCC(n3c(=O)[nH]c4ccccc43)CC2)OCc2ccccc2-n2cccc21` (stereo not drawn) [zaldaride] (10 µM), the morphology score was -0.152. As to `O=C(NNc1nc2cc(F)ccc2n2cccc12)c1cnccn1` (10 µM), the morphology score turned out to be 0.0623. Under `O=C(O)/C=C(/CC(=O)O)C(=O)O` [cis-aconitic-acid] (10 µM) stands -0.118; under `c1cc(-c2sc(-c3ccncc3)c(-c3ccncc3)c2-c2ccncc2)ccn1` (10 µM), 0.0438.

In turn, `NC(=O)C(c1ccccc1)(c1ccccc1)[C@@H]1CCN(CCc2ccc3c(c2)CCO3)C1` [darifenacin] (10 µM) showed a morphology score of -0.025. With `O=S(=O)(c1ccccc1)N(CC(F)(F)F)c1ccc(C(O)(C(F)(F)F)C(F)(F)F)cc1` (10 µM), the morphology score was determined as 0.0275.
